Structures are written as SMILES. About 83,000 compounds went through this panel and 20% of them were active in at least one assay; those are over-represented in the sample as a whole.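 For each line, cells grew in 96-well plates with the test compound present at a single concentration for 48 hours.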 A number with no mark means an inactive call. The source made the active and inactive calls. The calls were made as follows: active = growth percent below 10; inactive = the rest.

In PubChem BioAssay (NCI) one finds growth data, which are given here for eight compounds.

Common to all, as to assay: NCI-60 one-dose screen, 48 h (100 = growth as untreated, 0 = no growth, -100 = all killed)
Details in all cases: 10 µM unless noted

Experiment [1] concerns SK-MEL-2 melanoma.
Experiment [2] deals with EKVX NSCLC.
For experiment [3], the system named is SN12C renal.
In experiment [4] the test system is UO-31 renal.
Experiment [5] concerns TK-10 renal.
For experiment [6], the system named is ACHN renal.
Experiment [7] concerns CAKI-1 renal.
Experiment [8] relates to A498 renal.
The subject of experiment [9] is CCRF-CEM leukemia.
Experiment [10] relates to MOLT-4 leukemia.
Experiment [11] has as its system SR leukemia.
Experiment [12] relates to RPMI-8226 leukemia.
The subject of experiment [13] is OVCAR-8 ovarian.
Experiment [14] deals with OVCAR-5 ovarian.
For experiment [15], the system named is OVCAR-4 ovarian.
The test system of experiment [16] is SK-OV-3 ovarian.
The subject of experiment [17] is IGROV1 ovarian.
Experiment [18] deals with OVCAR-3 ovarian.
Experiment [19] relates to HS 578T breast.
Experiment [20] has as its system NCI/ADR-RES ovarian.

Turning to `COc1ccc(-c2cc(Nc3ccnc(N4CCOCC4)n3)on2)cc1`, the growth in experiment [1] was 42%; in experiment [2] it was 50.9%; in [3], 47.2%; in [4] it was 51.9%; in [5] it was 69.1%; in experiment [6], 44.9%. Also, the growth in experiment [7] was 51.8%; in experiment [8], -0.776% (active); in [9], 17.2%; in experiment [10], 21.2%; in experiment [11], 31.1%; in experiment [12] it was 25.2%. Further, the growth in [13] is 37.2%; in experiment [14] it was 46.6%; in [15] it was 62.1%; in [16], 43.2%; in [17] it was 43.1%; in [18], -17.6% (active). Further, the growth is 18.7% in experiment [19] and 10.8% in experiment [20].

As for `Nc1ccc(-c2cc3c(NCc4ccccc4)ncnc3s2)cc1`, the growth in experiment [1] is 85.1%; in experiment [2] it was 57.9%; in [3], 72.6%; in [4] it was 58.5%; in experiment [5] it was 50.2%; in [6] it was 52.7%. Moreover, the growth in experiment [7] is 63.1%; in [8], 52.6%; in [9] it was 81.9%; in experiment [10], 83.7%; in experiment [11] it was 81.5%; in [12], 62.6%. Also, the growth is 94% in experiment [13]; 77% in [14]; 60.6% in experiment [15]; 102% in experiment [16]; 49.9% in [17]; 80% in experiment [18]. The growth was 86.5% in [19] and 80.7% in experiment [20].

In the case of `COc1ccc(-n2nc(C)c3c(Nc4ccc(NC(=O)Nc5cccc(C(F)(F)F)c5)cc4)ncnc32)cc1`, the growth is -21.1% (active) in [1]; 10.1% in experiment [2]; 22.5% in [3]; -44.9% (active) in experiment [4]; 10.7% in [5]; -10.2% (active) in experiment [6]. In addition, the growth in [7] is -18.9% (active); in experiment [8], 48.5%; in experiment [9] it was 18.2%; in experiment [10] it was 8.98% (active); in experiment [11], 21.2%; in experiment [12], -10.9% (active). Moreover, the growth is 2.63% (active) in [13]; 2.66% (active) in [14]; 7.24% (active) in experiment [15]; 16.9% in [16]; 7.48% (active) in experiment [17]; -31.6% (active) in experiment [18]. Further, the growth is -6.67% (active) in [19] and 4.85% (active) in experiment [20].

`C(=N/Nc1ncc(-c2cc3cc(-c4ccccc4)ccc3o2)s1)/c1cccs1`: the growth was 99.7% in [1]; 94.9% in experiment [2]; 87.6% in experiment [3]; 84.8% in [4]; 97.5% in [5]; 97.9% in experiment [6]. The growth in experiment [7] is 103%; in [8], 32.5%; in [9], 97.5%; in experiment [10], 96.5%; in experiment [11], 79%; in [12], 70.4%. For the same compound, the growth in experiment [13] was 99.5%; in experiment [14], 93.9%; in experiment [15], 89.6%; in experiment [16], 113%; in experiment [17], 102%; in experiment [18] it was 97.1%. The growth is 107% in experiment [19] and 101% in experiment [20].

In the case of `CSc1nc2c(c(=O)[nH]1)C1(C(=O)Nc3ccccc31)c1c(nc(SC)[nH]c1=O)N2`, the growth in [1] was 105%; in experiment [2], 108%; in experiment [3] it was 102%; in experiment [4], 87.1%; in experiment [5], 110%; in experiment [6], 103%. Moreover, the growth was 103% in [7]; 116% in experiment [8]; 109% in [9]; 108% in [10]; 98.8% in experiment [11]; 108% in experiment [12]. Moreover, the growth is 110% in experiment [13]; 93.9% in experiment [14]; 109% in experiment [15]; 114% in experiment [16]; 102% in experiment [17]; 105% in experiment [18]. Moreover, the growth in experiment [19] is 106%; in experiment [20] it was 108%.

In the case of `Oc1cccc2ccc(N/N=C/c3cc(CN4CCOCC4)c(O)c4ncccc34)nc12`, the growth in experiment [1] is 25%; in [2] it was 23.4%; in experiment [3], 20.2%; in [4], -4.14% (active); in experiment [5] it was 23%; in experiment [6], -29.3% (active). Moreover, the growth in [7] was 11.5%; in experiment [8], 21.3%; in experiment [9], 16.6%; in experiment [10], 9.34% (active); in experiment [11], 2.95% (active); in [12], 16.2%. The growth in experiment [13] was 13%; in [14] it was 28.3%; in experiment [15], 14.2%; in [16], -14.9% (active); in experiment [17], 18.7%; in experiment [18], 23.2%. Moreover, the figures for the growth in experiment [19] and in experiment [20] were 36.3% and 2.84% (active), respectively.

As to `Cc1ccc(O)c(N2C(=NCc3ccco3)NS(=O)(=O)c3cnccc32)c1`, the growth in experiment [1] is 106%; in [2], 101%; in experiment [3] it was 101%; in [4], 91.2%; in [5] it was 124%; in experiment [6], 106%. Besides, the growth in [7] is 68.4%; in [8], 109%; in experiment [9], 61.2%; in [10], 87.9%; in [11] it was 71.3%; in [12], 65.7%. Also, the growth is 64.5% in [13]; 92.4% in experiment [14]; 107% in [15]; 117% in [16]; 94.2% in [17]; 96.9% in [18]. The growth in [19] was 113%; in experiment [20] it was 95.2%.

For the compound `O=C1/C(=C/C(Cl)=C/c2ccccc2)SC(=S)N1CCc1ccc(O)cc1`, the growth in experiment [1] was 12.8%; in [2] it was 11%; in experiment [3], 6.85% (active); in experiment [4] it was -84.5% (active); in [5], 16.8%; in [6] it was -73.4% (active). Moreover, the growth in [7] is -15.7% (active); in experiment [8], -0.593% (active); in experiment [9] it was 9.68% (active); in experiment [10], 9.33% (active); in experiment [11] it was 13.3%; in experiment [12] it was 2.88% (active). In addition, the growth in [13] was 16.7%; in experiment [14] it was -20.3% (active); in experiment [15], 30.7%; in experiment [16], 34.8%; in experiment [17], -36.6% (active); in [18], -7.98% (active). The growth in [19] is 37.5%; in experiment [20], 9.23% (active).
